One experiment relates to ACOX1. More on the design: species or system human, MV4-11 + K-562 + COLO205 + SK-N-BE2 + OVCAR-8. The settings on record: read-out: apparent Kd, n = 1.
For another experiment, the system named is GAK. More on the design: species or system human, MV4-11 + K-562 + COLO205 + SK-N-BE2 + OVCAR-8. The settings on record: read-out: apparent Kd, compound concentrations: 100 nM and 1000 nM (sheet 'Samples'), n = 1.
The test system of a further experiment is CLK1. More on the design: species or system human, MV4-11 + K-562 + COLO205 + SK-N-BE2 + OVCAR-8. The settings on record: read-out: apparent Kd; compound concentrations:100 nM and 1000 nM (sheet 'Samples'); n = 1.
The test system of a further experiment is HCK. More on the design: species or system human, MV4-11 + K-562 + COLO205 + SK-N-BE2 + OVCAR-8. The settings on record: read-out: apparent Kd, n = 1.
The test system of another experiment is CSNK2A2. More on the design: species or system human, MV4-11 + K-562 + COLO205 + SK-N-BE2 + OVCAR-8. The settings on record: read-out: apparent Kd, n = 1.
The next experiment addresses Q6ZSR9 (human, UniProt Q6ZSR9). More on the design: species or system MV4-11 + K-562 + COLO205 + SK-N-BE2 + OVCAR-8. The settings on record: read-out: apparent Kd; compound concentrations: 100 nM and 1000 nM (sheet 'Samples'), CATDS: 3.9115403920336002E-2; n = 1.
For another experiment, the system named is RIPK2. More on the design: species or system human, MV4-11 + K-562 + COLO205 + SK-N-BE2 + OVCAR-8. The settings on record: read-out: apparent Kd, n = 1.
For a further experiment, the system named is RIPK3. More on the design: species or system human, MV4-11 + K-562 + COLO205 + SK-N-BE2 + OVCAR-8. The settings on record: read-out: apparent Kd; compound concentrations: 100 nM and 1000 nM (sheet 'Samples'), CATDS: 0.107109560808048; n = 1.
The next experiment concerns YES1. More on the design: species or system human, MV4-11 + K-562 + COLO205 + SK-N-BE2 + OVCAR-8. The settings on record: read-out: apparent Kd; compound concentrations: 100 nM and 1000 nM (sheet 'Samples'), CATDS: 0.19959075009265401; n = 1.
The mark [1] stands for this setting: compound concentrations:100 nM and 1000 nM (sheet 'Samples').

Like-named read-outs stand apart in the source and are kept apart here.

Potency estimated from few doses data for 23 molecules are collected here from publication PMC11062922 (Nature Chemical Biology, 2023).

Q6ZSR9, sequence (Q6ZSR9 whole entry, looked up): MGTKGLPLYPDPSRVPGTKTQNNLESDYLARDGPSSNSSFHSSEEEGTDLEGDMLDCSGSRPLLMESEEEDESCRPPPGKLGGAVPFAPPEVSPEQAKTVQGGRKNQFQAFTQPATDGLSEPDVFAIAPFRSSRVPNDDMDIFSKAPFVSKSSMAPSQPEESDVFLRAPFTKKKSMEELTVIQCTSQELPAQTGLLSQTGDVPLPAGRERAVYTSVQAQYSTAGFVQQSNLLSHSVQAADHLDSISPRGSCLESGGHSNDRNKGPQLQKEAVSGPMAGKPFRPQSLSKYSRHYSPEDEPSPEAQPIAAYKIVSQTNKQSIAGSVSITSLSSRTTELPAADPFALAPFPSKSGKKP

Take `COc1ccc(-c2nn3ncccc3c2-c2ccnc(Nc3ccc4c(c3)OCCO4)n2)cc1` [GW827106X]: the potency estimated from few doses was 1840 nM in the experiment on ACOX1 (compound concentrations: 100 nM and 1000 nM (sheet 'Samples'), CATDS: 4.5987124512604401E-2); 888 nM in the experiment on GAK (CATDS: 6.3505143893273594E-2). Take `Cc1ccc(NC(=O)c2ccc(Cl)cc2)cc1-c1ccc(C(=O)Nc2ccncc2)cc1` [GSK1398467A]: in the experiment on ACOX1 (compound concentrations: 100 nM and 1000 nM (sheet 'Samples'), CATDS: 0.25978974702241497), the potency estimated from few doses is 761 nM. `COc1cc(F)c(F)c(F)c1C(=O)c1cnc(NC2CCN(S(C)(=O)=O)CC2)nc1N` [RO4600703-000]: the results for the potency estimated from few doses in the experiment with ACOX1 (setting [1]) and in the experiment on CLK1 were 1010 nM and 729 nM, respectively. Turning to `CC(=O)Nc1ccc2c(C3=C(c4cn(C)c5ccccc45)C(=O)NC3=O)cn(C)c2c1` [RO0317596-000], the potency estimated from few doses with ACOX1 (compound concentrations: 100 nM and 1000 nM (sheet 'Samples'), CATDS: 0.20475693554228799) is 453 nM. As to `Cn1cc(C2=C(c3cccc([N+](=O)[O-])c3)C(=O)NC2=O)c2ccccc21` [RO0317474-000], in the experiment on ACOX1 (compound concentrations: 100 nM and 1000 nM (sheet 'Samples'), CATDS: 0.177541909552099), the potency estimated from few doses was 937 nM. Regarding `COc1ccccc1C(=O)c1cnc(NC2CCN(S(C)(=O)=O)CC2)nc1N` [RO4514610-000], in the experiment on ACOX1 (setting [1]), the potency estimated from few doses was 2190 nM. As for `CCCN1CCC(Oc2cc(Nc3nc(Nc4cccc(F)c4C(N)=O)c4cc[nH]c4n3)c(OC)cc2Cl)CC1` [GSK1713088A], in the experiment on ACOX1 (compound concentrations: 100 nM and 1000 nM (sheet 'Samples'), CATDS: 0.172971631917821), the potency estimated from few doses is 2220 nM. As to `COc1ccc(S(=O)(=O)NC2CCN(c3cc(C)nc(Nc4cccc(C#N)c4)n3)CC2)cc1.O=C(O)C(F)(F)F` [GSK1653539A], the potency estimated from few doses in the experiment with ACOX1 (compound concentrations: 100 nM and 1000 nM (sheet 'Samples'), CATDS: 0.290276615306997) is 1770 nM. Turning to `CCCCCNC(=O)[C@@H]1CCCN2C(=O)CC[C@H](NC(=O)[C@H](Cc3ccc(OP(=O)(O)O)cc3)NC(C)=O)C(=O)N12` [RO0324694-000], the potency estimated from few doses with ACOX1 (setting [1]) is 1640 nM. For the molecule `COc1cc(N2CCN(C(C)C)CC2)ccc1Nc1nc(Nc2cccc(F)c2C(=O)O)c2cc[nH]c2n1` [GSK1819799A], the potency estimated from few doses in the experiment on GAK (CATDS: 9.1160563566663896E-2) was 352 nM. With `NC(=O)c1cccnc1COc1cc(-c2ccc(N3CCOCC3)nc2)cc2ncccc12` [BI01125081], the potency estimated from few doses in the experiment with HCK (setting [1]) was 1350 nM.

Turning to `Cc1ccc(CC(=O)N2CCc3cc(-c4cn(C)c5ncnc(N)c45)ccc32)cc1` [GSK2634758A], in the experiment with ACOX1 (compound concentrations: 100 nM and 1000 nM (sheet 'Samples'), CATDS: 0.17317335895949701), the potency estimated from few doses was 1310 nM. Regarding `NC(=O)c1sc(-n2cnc3ccc(C(F)(F)F)cc32)cc1OCc1ccccc1Br` [GW853606X], in the experiment on ACOX1 (setting [1]), the potency estimated from few doses is 2200 nM. As to `COc1ccc(C2=C(c3cn(C)c4ccccc34)C(=O)NC2=O)cc1OC` [RO3206363-000], the potency estimated from few doses in the experiment on ACOX1 (compound concentrations: 100 nM and 1000 nM (sheet 'Samples'), CATDS: 3.3243349000795501E-2) was 1570 nM; with CSNK2A2 (compound concentrations: 100 nM and 1000 nM (sheet 'Samples'), CATDS: 3.3167701686651403E-2) it was 1580 nM; with HCK (compound concentrations: 100 nM and 1000 nM (sheet 'Samples'), CATDS: 3.6036002051639801E-2), 1170 nM; in the experiment with Q6ZSR9, 898 nM. As to `Cl.Oc1ccc2ncnc(Nc3ccc(OCc4ccccc4)cc3)c2c1` [GI262866A], the potency estimated from few doses is 830 nM with ACOX1 (setting [1]) and 923 nM in the experiment on RIPK2 (setting [1]). `COc1cccc(C2=C(c3cn(C)c4c(C)cccc34)C(=O)NC2=O)c1` [RO3301012-000]: the potency estimated from few doses was 97.9 nM in the experiment with ACOX1 (compound concentrations: 100 nM and 1000 nM (sheet 'Samples'), CATDS: 0.48882093351054501); 770 nM with RIPK2 (compound concentrations: 100 nM and 1000 nM (sheet 'Samples'), CATDS: 0.14252909212912099).

With `Cc1ccc(NC(=O)Nc2ccccc2)cc1-c1ccc(C(=O)Nc2ccncc2)cc1` [GSK1398471A], the potency estimated from few doses is 507 nM in the experiment on HCK (compound concentrations: 100 nM and 1000 nM (sheet 'Samples'), CATDS: 0.185556916463613); 310 nM with RIPK2 (compound concentrations: 100 nM and 1000 nM (sheet 'Samples'), CATDS: 0.252300510926462); 1620 nM in the experiment with RIPK3; 448 nM with YES1.

Turning to `Cl.Fc1cccc(COc2ccc(Nc3ncnc4cc(-c5ccc[nH]5)sc34)cc2Cl)c1` [GW693881A], the potency estimated from few doses in the experiment with ACOX1 (compound concentrations: 100 nM and 1000 nM (sheet 'Samples'), CATDS: 0.17026663208719101) is 1170 nM. In the case of `Cn1cc(C2=C(c3cn(CCCN/C(N)=N/[N+](=O)[O-])c4ccccc34)C(=O)NC2=O)c2ccccc21` [RO0318161-000], in the experiment on ACOX1 (compound concentrations: 100 nM and 1000 nM (sheet 'Samples'), CATDS: 0.32839321732103), the potency estimated from few doses was 1100 nM. With `CCS(=O)(=O)c1ccc(OC)c(Nc2ncc(-c3cccc(F)c3)o2)c1` [GW621970X_KCGS], the potency estimated from few doses in the experiment with CSNK2A2 (setting [1]) is 2010 nM.

In the case of `Cn1cc(C2=C(c3ccccc3[N+](=O)[O-])C(=O)NC2=O)c2ccccc21` [RO0317753-000], the potency estimated from few doses in the experiment with ACOX1 (compound concentrations: 100 nM and 1000 nM (sheet 'Samples'), CATDS: 8.6924247533373397E-2) is 891 nM. With `COc1ccc(C2=NC(c3ccc(Cl)cc3F)C(C(=O)Nc3ccc4[nH]ncc4c3)=C(C)N2)cn1.O=C(O)C(F)(F)F` (stereo not drawn) [GSK534913A], in the experiment with ACOX1 (setting [1]), the potency estimated from few doses is 1050 nM.

As for `Cc1[nH]nc2c1N=C(c1ccccc1Cl)c1cc([N+](=O)[O-])ccc1N2` [RO0274406-000], in the experiment with ACOX1 (compound concentrations: 100 nM and 1000 nM (sheet 'Samples'), CATDS: 6.8791722684654694E-2), the potency estimated from few doses is 1400 nM.
